Measured values reported in PubChem BioAssay (NCI).
The panel holds about 83,000 compounds, 20% with a hit somewhere; the sample as a whole holds those more often.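 How to read the values: 0–100, growth inhibition (40 = 60% inhibited); 0, no net growth; -100 to 0, cell death (-40 = 40% of starting cells died; -100 = all dead).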 Values without a mark were called inactive. Calls of active or inactive are those of the source. The calls were made as follows: active = growth percent below 10; inactive = the rest.

Assays:
Experiment in all cases: NCI-60 one-dose screen, 48 h (100 = growth as untreated, 0 = no growth, -100 = all killed)
Details in all cases: 10 µM unless noted
[1] = tested on: NCI-H23 lung
[2] = tested on: NCI-H226 lung
[3] = tested on: NCI-H322M lung
[4] = tested on: HOP-62 NSCLC
[5] = tested on: NCI-H460 lung
[6] = tested on: HOP-92 NSCLC
[7] = tested on: NCI-H522 lung
[8] = tested on: A549/ATCC NSCLC
[9] = tested on: 786-0 renal
[10] = tested on: COLO 205 colon

SMILES | growth [1] | growth [2] | growth [3] [%] | growth [4] | growth [5] | growth [6] | growth [7] | growth [8] | growth [9] | growth [10]
CC/C(=C(\CC)c1ccc(OCCN(CC)CC)cc1)c1ccc(OCCN(CC)CC)cc1 | 40.7% | 62.7% | 60.7 | 36.9% | 31.8% | -10.2% (active) | 16.2% | 37.1% | 22% | 
COc1ccc(-c2[nH]c3ccccc3c2/C=C(\C#N)S(=O)(=O)c2ccccc2)cc1 | 17.5% | 65.2% | 61.9 | 35.5% | 3.97% (active) | 65.5% | 26.8% | 33.9% | 22.1% | 
CCOc1ccc(Cc2nccc3cc(OCC)c(OCC)cc23)cc1OCC | 34% | 73.3% | 66.8 | 67.7% | 48% | 52% | 56.4% | 64.6% | 64.8% | 
CCC1S/C(=N\N=C(/C)c2cc3ccccc3o2)N(c2ccccc2)C1=O (stereo unspecified) | 93.6% | 108% | 92.2 | 101% | 123% | 47% | 88.3% | 113% | 103% | 
C#C[C@@]1(O)[C@@H](CO)O[C@@H](n2cc(Br)c3c(Cl)ccnc32)[C@@H]1O | 31.9% | 47.2% | 11.7 | 36.4% | 45% | -60.5% (active) | 32% | 46.2% | 33.5% | 
COc1ccc(NC(=O)Nc2ccc(-c3ccc(OC)c(OC)c3)nc2C)cc1 | 67.4% | 58% | 87 | 56.5% | 17.6% | 73.4% | 49.9% | 57% | 11.1% | 
Cc1ccc2c(C3C(C#N)=C(N)Oc4cc5ccccc5cc43)cc(=O)oc2c1 (stereo unspecified) | 41% | 87.8% | 42.7 | 30.1% | 12.5% | 75.7% | 7.76% (active) | 25.1% | 26.2% | 2.72% (active)
O=C1c2ccccc2C(=O)c2c(NCCN=Cc3c(O)ccc4ccccc34)cccc21 | 92.9% | 91.7% | 91.4 | 47% | 88.7% | 37.9% | 84.7% | 19.9% |  | 
COc1cc(-c2nc3ccccc3s2)ccc1OCc1nc2n(n1)S(=O)(=O)c1ccccc1N2c1ccccc1 | 109% | 95.7% | 92.9 | 88.2% | 110% | 70.8% | 85.4% | 110% | 95.1% | 
CC1CCc2cc(F)cc3c(=O)c(C(=O)O)cn1c23 (stereo unspecified) | 91.5% | 103% | 116 | 106% | 105% | 91.9% | 110% | 104% | 87.1% | 104%
CCN(CC)CCNCC(O)Cc1ccc(OC)cc1 (stereo unspecified) | 103% | 90.5% | 91.4 | 102% | 107% | 81.4% | 66.1% | 96% | 98.5% | 111%
COc1ccc(-c2nnc(SCC(=O)N3CCN(c4cc5c(cc4F)c(=O)c(C(=O)O)cn5C4CC4)CC3)o2)cc1OC | 101% | 103% | 96.2 | 67% | 104% | 51.6% | 88.6% | 101% | 69.3% | 74.1%
CN(C)c1ccc(/C=N/n2c(-c3cc(F)c(Cl)cc3Cl)nn(CN3CCOCC3)c2=S)cc1 | 101% | 97.2% | 94.9 | 87.1% | 121% | 75.2% | 74.1% | 101% | 101% | 108%
COc1cc2c(cc1OC)-c1c(oc3c4c(ccc3c1=O)OC(C)(C)C=C4)CO2 | 45.6% | 89.3% | 86.2 | 59.6% | 77.1% | 90.2% | 56.7% | 71.3% | 76.6% | 113%
O=C(Nc1ccc(F)cc1)Nc1ccc(Cl)c([N+](=O)[O-])c1 | -1.96% (active) | 16% | 28.4 | 38.8% | 3.03% (active) | -8.16% (active) | 2.42% (active) | 17.1% | 26.7% | 12%
CC(C)NCC(O)COc1ccc(CC(N)=O)cc1 (stereo unspecified) | 105% | 102% | 100 | 102% | 109% | 85.6% | 94.9% | 106% | 97.2% | 114%
O=C(Nc1ccc(-n2cc(-c3ccncc3)c(-c3ccc(O)c(Cl)c3)n2)cc1)Nc1cccc(Cl)c1Cl | 66% | 73.7% | 79.7 | 87.6% | 43% | 16.5% | 66.1% | 38.9% | 58.3% | 39.1%
CCNC(=O)Oc1ccc(/C(=C(/CC)Cc2ccccc2)c2ccc(OCCN3CCOCC3)cc2)cc1 | 66.8% | 59.4% | 72.8 | 84% | 44.7% | 38.6% | 56.4% | 36.7% | 55.7% | 50.9%
c1ccc(-c2nc3sc(C(c4ccccc4)c4ccccc4)nn3c2-c2ccccc2)cc1 | 92.2% | 99.6% | 93.6 | 89.9% | 95.6% | 77.9% | 95.3% | 85.3% | 94.9% | 86.8%
COc1ccc(/C=C/C(=O)c2ccc(-n3cc(CN4CCN(c5cc6c(cc5F)c(=O)c(C(=O)O)cn6C5CC5)CC4)nn3)cc2)cc1OC | 50.6% | 32.4% | 52.6 | 38.7% | 53.1% | 81.6% | 49.5% | 15.7% | 43.7% | 60.9%
O=C(Cn1c2ccccc2c2ccncc21)N/N=C/c1c[nH]c2ccccc12 | 48.3% | 73.3% | 72.8 | 55.5% | 1.47% (active) | 61.2% | 58.8% | 25.2% | 44% | 88.2%
O=C(Nc1cccc([N+](=O)[O-])c1)c1ccc2ccccc2c1O | 41.6% | 76.9% | 105 | 53% | 50.2% | 6.8% (active) | -8.09% (active) | 68.1% | 40.4% | 110%
C#C[C@@]1(O)[C@@H](CO)O[C@@H](n2cc(C(F)(F)F)c3c(N)ncnc32)[C@@H]1O | 2.72% (active) | -12.1% (active) | 16 | 7.02% (active) | 2.05% (active) | -13.7% (active) | -52.5% (active) | -4.98% (active) | 4.52% (active) | -77.1% (active)
C=C1C(=O)O[C@H]2[C@H]1CC/C(COC(=O)n1ccnc1C)=C\CC[C@@]1(C)O[C@@H]21 | 98.7% | 91.2% | 98.3 | 99.4% | 105% | 106% | 66.3% | 89.3% | 95.7% | 89.8%
O=C(Nc1ccc(-n2ccc3c(NC(=O)c4ccccc4)nccc32)cc1)c1cccc(C(F)(F)F)c1 | 50% | 63.9% | 48.8 | 46.2% | 2.21% (active) | 47.4% | 12.2% | 13% | 18.3% | 35.8%
CC(C)(C)C(=O)/C=c1/[nH]c(=O)/c(=C/c2ccccc2O)s1 | 73.1% | 76.4% | 71.7 | 46% | 23.8% | 80.4% | 26.8% | 44.2% | 87.3% | 89.1%
COc1ccc(C(=O)NC(=O)Nc2ccc3c(c2)NC(=O)/C3=C\c2[nH]c(C)c(C(=O)O)c2C)c(F)c1 | 48.9% | 67.1% | 45 | 64.9% | 69.8% | 63.9% | 37.8% | 47.6% | 35% | 88.6%
